Assays:
Conditions in all cases: concentration: 1 μM, replicates: in singlicate; n = 1
EPHB6 = test system: EPHB6
ERBB2 = test system: ERBB2
ERBB3 = test system: ERBB3
ERBB4 = test system: ERBB4
ERK1 = test system: T1, ERK1
T1 construct: gene MAPK3

ERK2 = test system: T2, ERK2
T2 construct: gene MAPK1

ERK3 = test system: T3, ERK3
T3 construct: gene MAPK6

ERK4 = test system: T4, ERK4
T4 construct: gene MAPK4

ERK5 = test system: T5, ERK5
T5 construct: gene MAPK7

ERK8 = test system: T6, ERK8
T6 construct: gene MAPK15

ERN1 = test system: ERN1
FAK = test system: T7, FAK
T7 construct: gene PTK2

FER = test system: FER
FES = test system: FES
FGFR1 = test system: FGFR1
FGFR2 = test system: FGFR2
FGFR3 = test system: FGFR3
FGFR4 = test system: FGFR4
FGR = test system: FGR
FLT1 = test system: FLT1
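Note: KINOMEscan kinase panel screen.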

SMILES | %Inh (EPHB6) [%] | %Inh (ERBB2) [%] | %Inh (ERBB3) [%] | %Inh (ERBB4) [%] | %Inh (ERK1) [%] | %Inh (ERK2) [%] | %Inh (ERK3) [%] | %Inh (ERK4) [%] | %Inh (ERK5) [%] | %Inh (ERK8) [%] | %Inh (ERN1) [%] | %Inh (FAK) [%] | %Inh (FER) [%] | %Inh (FES) [%] | %Inh (FGFR1) [%] | %Inh (FGFR2) [%] | %Inh (FGFR3) [%] | %Inh (FGFR4) [%] | %Inh (FGR) [%] | %Inh (FLT1) [%]
O=c1cc(N2CCOCC2)nc2n(Cc3cccc4ccccc34)ccn12 [GSK2333389] | 12 | 0 | 0 | 0 | 3 | 0 | 0 | 25 | 0 | 43 | 10 | 1 | 1 | 0 | 4 | 0 | 7 | 0 | 9 | 30
Cc1cccc(-c2nc(-c3ccc(S(C)(=O)=O)cc3)sc2-c2ccncc2)c1 | 46 | 4 | 9 | 0 | 6 | 29 | 6 | 0 | 2 | 0 | 0 | 4 | 14 | 37 | 26 | 1 | 0 | 0 | 45 | 0
Fc1ccc(-c2ncn(CCCN3CCOCC3)c2-c2cccnc2)cc1 [SB-211743] | 0 | 0 | 0 | 0 | 0 | 8 | 0 | 0 | 0 | 29 | 18 | 0 | 21 | 0 | 0 | 0 | 2 | 0 | 0 | 8
Cc1nnc(-c2ccc3occ(-c4ccc(C(C)O)cc4)c3c2)o1 (stereo not drawn) | 15 | 0 | 9 | 0 | 0 | 0 | 15 | 10 | 7 | 31 | 0 | 0 | 0 | 17 | 0 | 16 | 22 | 19 | 11 | 16
Nc1nc(-c2ccc3c(N)n[nH]c3c2)cc(N2CCCC2)n1 [GSK2227430] | 19 | 0 | 0 | 8 | 0 | 0 | 0 | 24 | 0 | 0 | 0 | 0 | 0 | 1 | 0 | 38 | 0 | 0 | 20 | 14
Cc1ccc(NC(=O)c2ccnc(N3CCN(C)CC3)c2)cc1-c1ccc(C(=O)NCC2CC2)cc1 [GW775604] | 0 | 0 | 0 | 0 | 0 | 0 | 0 | 0 | 0 | 0 | 0 | 0 | 24 | 0 | 0 | 0 | 0 | 0 | 8 | 0
NCC(NC(=O)c1cc(-c2cn[nH]c2)c(-c2ccnc3[nH]ccc23)s1)c1ccccc1.O=C(O)C(F)(F)F.O=C(O)C(F)(F)F (stereo not drawn) [GSK1325775] | 12 | 32 | 0 | 10 | 0 | 0 | 20 | 9 | 0 | 51 | 29 | 57 | 0 | 0 | 20 | 0 | 0 | 0 | 0 | 0
COCCNC(=O)c1ccc(-c2cc(C(=O)NC3CC3)cc(F)c2C)cc1 [GW868318] | 23 | 13 | 29 | 8 | 2 | 25 | 6 | 8 | 0 | 29 | 38 | 3 | 1 | 32 | 17 | 3 | 7 | 3 | 32 | 7
COc1ccc(Nc2ncc(C#N)c(Nc3ccccc3C(N)=O)n2)cc1N1CCN(C)CC1.Cl [GSK1558669] | 98.3 | 80 | 96.6 | 88 | 7 | 0 | 100 | 100 | 99.9 | 98.9 | 92 | 100 | 99.5 | 99.3 | 100 | 99.8 | 99.9 | 85 | 96.5 | 100
Cl.Nc1ncnc2occ(-c3ccc(NC(=O)Nc4cc(C(F)(F)F)ccc4F)cc3)c12 [SB-707548] | 98.6 | 44 | 24 | 23 | 0 | 0 | 0 | 8 | 12 | 99.2 | 25 | 93.7 | 31 | 6 | 74 | 77 | 63 | 71 | 41 | 99.5
CN(C1=C(c2ccccc2)C(=O)NC1=O)c1ccccc1 [SB-334860] | 20 | 29 | 0 | 33 | 1 | 13 | 1 | 44 | 0 | 0 | 20 | 0 | 19 | 0 | 0 | 0 | 24 | 18 | 17 | 0
O=C(NCCNc1ccnc(Nc2ccc(F)cc2)n1)c1cc2ccccc2s1 [GSK1379874] | 11 | 1 | 0 | 51 | 0 | 0 | 0 | 3 | 0 | 0 | 54 | 0 | 16 | 0 | 0 | 62 | 6 | 0 | 15 | 19
Fc1ccc(-c2ncn(CCCN3CCOCC3)c2-c2ccccn2)cc1 [SB-211742] | 0 | 10 | 52 | 6 | 0 | 5 | 0 | 0 | 19 | 0 | 0 | 29 | 0 | 10 | 0 | 0 | 0 | 0 | 27 | 23
NS(=O)(=O)c1cccc(-c2ccc3ncc(N4CCOCC4)nc3c2)c1 [GSK1535721] | 25 | 32 | 11 | 1 | 0 | 0 | 0 | 0 | 10 | 0 | 2 | 0 | 3 | 6 | 0 | 0 | 22 | 15 | 27 | 13
O=c1cc(N2CCOCC2)nc2n(Cc3cccc(C(F)(F)F)c3)ccn12 [GSK2297543] | 0 | 16 | 0 | 5 | 0 | 0 | 0 | 12 | 0 | 0 | 6 | 0 | 34 | 0 | 11 | 0 | 19 | 1 | 17 | 17

Source: article PMC5540273 (PLoS ONE, 2017)
